This is an account of results in PubChem BioAssay (NCI).

Among the test systems are NCI-H23 lung; NCI-H226 lung; NCI-H322M lung; HOP-62 NSCLC; HOP-92 NSCLC; NCI-H522 lung; A549/ATCC NSCLC; 786-0 renal; COLO 205 colon; NCI-H460 lung.
Holding throughout (assay): NCI-60 one-dose screen, 48 h (100 = growth as untreated, 0 = no growth, -100 = all killed)
Details in all cases: 10 µM unless noted

Compounds without any hit were thinned out: in the full panel of roughly 83,000, 20% have a hit.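 Assay: single dose, 48 h. Readout: percent growth (0 = no net growth; negative = cell death). Active: <10.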 Unmarked numbers belong to inactive results. The source made the active and inactive calls.

In the case of `Cc1ccc(Nc2ccc(Nc3ccc(C)cc3)c3c2C(=O)c2cccc(O)c2C3=O)cc1`, the growth is 84.5% with NCI-H23 lung; 73.1% in the experiment on NCI-H226 lung; 108% in the experiment with NCI-H322M lung; 101% with HOP-62 NSCLC; 70.4% in the experiment on HOP-92 NSCLC; 90.6% with NCI-H522 lung. Further, the figures for the growth with A549/ATCC NSCLC, in the experiment on 786-0 renal and in the experiment with COLO 205 colon were 103%, 111% and 102%, respectively.

For the compound `COc1ccc2oc3c(C)c4c(c(C)c3c2c1)C(=O)N(Cc1ccccc1)C4=O`, the growth in the experiment with NCI-H23 lung is 93.3%; in the experiment with NCI-H226 lung, 90.1%; with NCI-H322M lung, 92.4%; in the experiment with HOP-62 NSCLC, 88.9%; in the experiment on NCI-H460 lung it was 69.4%; with NCI-H522 lung it was 87.5%. The growth was 83.9% with A549/ATCC NSCLC, 114% in the experiment on 786-0 renal and 84.7% in the experiment on COLO 205 colon.

In the case of `CNC(=O)c1cc(Oc2cccc3nc(Nc4ccc(F)c(Cl)c4)ccc23)ccn1`, the growth is 70% in the experiment with NCI-H23 lung; 46.9% in the experiment on NCI-H226 lung; 76.6% with NCI-H322M lung; 50.5% in the experiment with HOP-62 NSCLC; 77.9% in the experiment with HOP-92 NSCLC; 40% in the experiment with NCI-H522 lung. The growth in the experiment with A549/ATCC NSCLC is 42.1%; with 786-0 renal, 42.6%; in the experiment with COLO 205 colon, 43.7%.

Take `CCN(CC)c1nc(SCC(=O)Nc2nc3ccc(C)cc3s2)nc(-c2ccccc2)c1C#N`: the growth was 103% with NCI-H23 lung; 86.2% in the experiment with NCI-H226 lung; 88.8% in the experiment on NCI-H322M lung; 91.9% with HOP-62 NSCLC; 55.4% with HOP-92 NSCLC; 82.5% in the experiment with NCI-H522 lung. In addition, the growth was 79.4% in the experiment on A549/ATCC NSCLC, 93.8% in the experiment on 786-0 renal and 102% in the experiment with COLO 205 colon.

Consider `CC(C)(C)C(CCc1ccc(Cl)cc1)N1CCN(C2CCCCC2)CC1` (stereo unspecified), for which the growth with NCI-H23 lung was 47.5%; with NCI-H226 lung, 78.5%; in the experiment with NCI-H322M lung, 82.8%; in the experiment with HOP-62 NSCLC it was 47.5%; with HOP-92 NSCLC, 45.3%; with NCI-H522 lung, 41%. The values for the growth in the experiment on A549/ATCC NSCLC, in the experiment with 786-0 renal and with COLO 205 colon were 24.9%, 42.4% and 33.7%, respectively.

`CN1CCN(CCCOc2ccc3nc(Nc4ccc(F)c(F)c4)ccc3c2)CC1`: the growth in the experiment on NCI-H23 lung is 51.5%; with NCI-H226 lung, 62.9%; in the experiment on NCI-H322M lung, 68%; in the experiment with HOP-62 NSCLC, 22.5%; with HOP-92 NSCLC it was 5.74% (active); with NCI-H522 lung, -50.4% (active). In addition, the growth in the experiment on A549/ATCC NSCLC was 16.1%; with 786-0 renal, 2.05% (active); in the experiment with COLO 205 colon, -72% (active).

On to `CCc1ccccc1-n1c(-c2ccc(Cl)cc2)cc(-c2ccc(OC)cc2)c(C#N)c1=O`, for which the growth was 102% in the experiment with NCI-H23 lung; 108% in the experiment with NCI-H226 lung; 126% with NCI-H322M lung; 103% in the experiment on HOP-62 NSCLC; 84.8% in the experiment on NCI-H522 lung; 103% with A549/ATCC NSCLC. Besides, the values for the growth in the experiment with 786-0 renal and with COLO 205 colon were 92% and 117%, respectively.

In the case of `CCCCn1c(=O)c2c(nc3n2CCCN3CCc2ccc(OCC(=O)NCCN(CC)CC)cc2)n(CCCC)c1=O`, the growth in the experiment on NCI-H23 lung is 68.7%; in the experiment on NCI-H226 lung it was 72.9%; in the experiment with NCI-H322M lung it was 94.4%; with HOP-62 NSCLC, 56.1%; in the experiment on HOP-92 NSCLC, 27.8%; in the experiment with NCI-H522 lung it was 44.1%. Further, the growth in the experiment with A549/ATCC NSCLC is 64.2%; in the experiment with 786-0 renal, 11.3%; with COLO 205 colon, 25.7%.

Regarding `COc1ccc(/C=c2\nc3n(-c4ccccc4)c4nc5c6c(sc5c(=N)n4n-3c2=O)CCCC6)cc1`, the growth in the experiment on NCI-H23 lung was 80.8%; in the experiment with NCI-H226 lung, 69.2%; with NCI-H322M lung, 94.6%; in the experiment on HOP-62 NSCLC, 88.1%; with NCI-H460 lung it was 98.1%; with NCI-H522 lung, 83.4%. In addition, the growth is 97.4% in the experiment on A549/ATCC NSCLC, 99.5% with 786-0 renal and 111% with COLO 205 colon.

Take `N#CCN1C(=O)C2C3=C(CCCC3)SC2N=C1CN1CCCC1` (stereo unspecified): the growth in the experiment on NCI-H23 lung was 97.9%; in the experiment on NCI-H226 lung it was 87.5%; in the experiment on NCI-H322M lung it was 91.2%; in the experiment on HOP-62 NSCLC, 89.6%; in the experiment with HOP-92 NSCLC, -1.97% (active); in the experiment on NCI-H522 lung it was 92.5%. For the same compound, the growth with A549/ATCC NSCLC is 93.1%; in the experiment on 786-0 renal, 92%; with COLO 205 colon it was 122%.

As for `O=c1c2cc(F)ccc2sc2c(NCCCN3CCCC3)nc3ccccc3c12`, the growth in the experiment on NCI-H23 lung was 64.2%; in the experiment with NCI-H226 lung, 79.2%; in the experiment with NCI-H322M lung, 64.1%; in the experiment on HOP-62 NSCLC, 63.5%; in the experiment on HOP-92 NSCLC it was 25.1%; with NCI-H522 lung, 25.1%. Further, the growth in the experiment with A549/ATCC NSCLC was 52.8%; in the experiment with 786-0 renal, 37.1%; in the experiment on COLO 205 colon it was 46%.

As to `O=C(Nc1ccccc1)Nc1cccc(Oc2nnc(Cl)c3ccccc23)c1`, the growth was 32.7% in the experiment with NCI-H23 lung; 8.66% (active) with NCI-H226 lung; 47.3% with NCI-H322M lung; -43.4% (active) in the experiment on HOP-62 NSCLC; -7.51% (active) with HOP-92 NSCLC; 2% (active) with NCI-H522 lung. The values for the growth with A549/ATCC NSCLC, with 786-0 renal and in the experiment with COLO 205 colon were 11.2%, 38.2% and 35.2%, respectively.

On to `COc1ccc2[nH]c(O)c(/C=c3/cc4c(c(-c5ccc(F)c(OC)c5)n3)=Nc3ccccc3-4)c2c1`, for which the growth is 61.1% in the experiment with NCI-H23 lung; 90.7% with NCI-H226 lung; 89.1% in the experiment with NCI-H322M lung; 88.6% with HOP-62 NSCLC; 57.5% with HOP-92 NSCLC; 67% in the experiment with NCI-H522 lung. In addition, the growth was 52.8% in the experiment on A549/ATCC NSCLC, -59% (active) with 786-0 renal and 84.8% with COLO 205 colon.
